Screening data deposited in PubChem by several laboratories.
Hits are enriched below; roughly 1.9% of the tested compounds scored in any of these assays.
PGE2 EP2 inh – inhibitors of human EP2 prostaglandin E2 receptor; AID 1422; P43116; inhibition, % at 25 µM; C6 glioma cells expressing human EP2, cAMP TR-FRET; cells stimulated with saturating PGE2; 0.52% of 260,000 active;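 active = percent inhibition above 40 after rounding to a whole number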;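 also: rat C6 glioma host cells with rolipram phosphodiesterase inhibitor present; the protocol text gives 20 µM as final concentration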
Target sequence (P43116 whole entry, looked up): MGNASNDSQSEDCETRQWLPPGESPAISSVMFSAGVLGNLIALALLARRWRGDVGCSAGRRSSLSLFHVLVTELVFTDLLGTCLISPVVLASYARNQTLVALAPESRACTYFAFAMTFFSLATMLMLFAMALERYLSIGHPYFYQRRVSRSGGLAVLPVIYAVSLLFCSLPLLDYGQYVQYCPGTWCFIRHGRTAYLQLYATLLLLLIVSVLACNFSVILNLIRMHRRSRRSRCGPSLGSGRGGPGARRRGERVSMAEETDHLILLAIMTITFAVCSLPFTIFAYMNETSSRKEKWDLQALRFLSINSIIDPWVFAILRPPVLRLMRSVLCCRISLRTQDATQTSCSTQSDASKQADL
m-calpain inh – blocks pig calpain II enzyme activity. purified calpain II, fluorogenic peptide substrate, 30 min. inhibition, % at 16 µM. 0.37% of 220,000 active. AID 1236;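 active = inhibition above about 50%, limit read from the data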
HMGR II inh – E. faecalis class II HMG-CoA reductase inhibition | purified E. faecalis HMGR, NADPH absorbance 340 nm kinetic | inhibition, % at 10 µM | 0.41% of 190,000 active;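 active = inhibition above a set limit, the median over all tested compounds plus 3 SD, cut at about 9.5% in these data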;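 also: enzyme runs in reverse so mevalonate oxidation gives rising NADPH absorbance; 0% = complete reaction with DMSO and 100% = background rate lacking mevalonate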
EP2 mod – modulates human prostaglandin E2 receptor EP2 signaling. P43116. EP2-expressing cells, cAMP HTRF FRET, PGE2 co-stimulation. induction, % at 25 µM. 0.83% of 260,000 active;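 active = compounds whose cAMP rise, as percent of the full-agonist control response, exceeds 60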;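 also: rat C6 glioma line stably carrying human EP2 under a CMV promoter; the protocol text gives 20 µM as final concentration; 100% = response of wells given 1 µM PGE2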
Furin inh – blocks human furin protease activity; P09958; 0.061% of 220,000 active; inhibition, % at 20 µM or 30 µM; purified furin, fluorogenic substrate cleavage; AID 463115; in the data active = inhibition above about 25%
EP2 confirm – human EP2 receptor cAMP induction, negative in counter-screens. shares compounds with EP2 mod. C6 glioma EP2 cells, cAMP HTRF induction; plus low (about EC15) PGE2 agonist. calls only at 20 µM (by protocol). 47% of 1,300 active;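 active = cAMP induction above 50% in the main assay while under 30% in all four parallel counter assays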;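 also: rat C6 glioma cells stably expressing human EP2 receptor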
* hit, by the source's call; i = inactive; / = no result shown; + = active, no number; ! = not active in a repeat.

SMILES	PGE2 EP2 inh	m-calpain inh	HMGR II inh	EP2 mod	Furin inh	EP2 confirm
C[C@H](Br)CN(C[C@H](C)Br)c1ccc2c(c1)Cc1ccccc1-2	57.4*	/	/	-27.4	/	/
CC(=O)OC1=CC2=CC[C@H]3[C@@H]4CCC(=O)[C@@]4(C)CC(=O)[C@]3(S)[C@]2(C)CC1	63.3*	/	/	-1.3	/	/
COC(=O)C1C(OC(=O)c2ccccc2)CC2CCC1N2C (stereo not drawn)	14.9	-7.5	2.0	-14.5	-21.6	/
Clc1ccccc1C1NCc2ccccc2-n2cccc21 (stereo not drawn)	7.3	12.9	-1.1	68.5*	-15.8	+
O=C(c1cn(Cc2ccccc2)c2ccccc12)C1CC1	11.5	-1.0	-3.1	65.5*	-20.4	i
O=C(C1CCC(=O)N1C1CCCCC1)N1CCC2(CC1)OCCO2 (stereo not drawn)	/	59.4*	-3.9	13.4	-31.4	/
CC(C)CCNC(=O)c1c(N)n(CC2CCCO2)c2nc3ccccc3nc12 (stereo not drawn)	4.0	-480.1	-9.0	69.4*	-17.7	+
CCCCCCCCCc1ccc(O)cc1	9.2	/	/	54.9	/	i
Cc1ccc(C2=CCN(CC(=O)N3CCN(C(=O)c4ccco4)CC3)CC2)o1	/	/	/	-5.9	/	/
CC(c1ccccc1F)n1cc(C(=O)NCC2CC2)nn1 (stereo not drawn)	9.2	/	/	-34.7	/	/
O=C1NCCN2CCCCC12 (stereo not drawn)	7.4	/	/	-1.9	/	/
CN(CCN1CCCCC1)C(=O)Cc1ccc2c(c1)OCCO2	9.4	/	/	-18.9	/	/
COc1cccc(CNC(=O)CN2C3CCC2CC(O)(c2ccccn2)C3)c1 (stereo not drawn)	6.2	/	/	-34.5	/	/
c1ccc2c([C@@H]3CCN(CCN4CCOCC4)C3)c[nH]c2c1	53.4*	/	/	13.4	/	/
CCC(=O)c1cn(Cc2ccccc2)c2ccccc12	8.4	-8.4	0.8	40.3	-18.4	/
COC[C@H]1OC(=O)c2coc3c2[C@@]1(C)C1=C(C3=O)C2CCC(=O)[C@@]2(C)C[C@H]1OC(C)=O (stereo partly drawn)	14.5	/	/	50.1	/	i
O=C(NC(Cc1ccccc1)C(=O)N1CCC2(CC1)OCCO2)C1CCCCC1 (stereo not drawn)	2.8	3.4	-0.9	5.7	-7.1	/
O=C(CNC1CCCCC1)N1CCC2(CC1)OCCO2	7.5	-8.7	-8.1	72.7*!	-12.1	i
CC1(C)C(=O)C=C[C@@]2(C)C1=C(O)C(=O)[C@]1(C)C2CC[C@@]2(C)[C@H](c3ccoc3)C[C@H]3O[C@]321 (stereo partly drawn)	14.1	/	/	-15.1	/	/
CCOP(=S)(OCC)Oc1nc(Cl)c(Cl)cc1Cl	6.9	/	/	68.2*	/	+
COc1cc(OC)c(OC)cc1CNCCc1ccc(OC)c(OC)c1	7.6	-42.5	-1.3	67.3*	-15.7	i
CCC(C)NC(=O)c1c(N)n(CC2CCCO2)c2nc3ccccc3nc12 (stereo not drawn)	14.5	-418.9	0.4	56.7	-17.6	/
CN1CC(CO)=C[C@@H]2c3cccc4[nH]cc(c34)C[C@H]21	15.3	/	/	13.8	/	/
COC(=O)[C@@H]1C(=O)[C@H](C(=O)OC)[C@@H]2CC[C@H]1N2C	42.9*	/	/	44.6	/	/
CN(C/N=C(\N)N[N+](=O)[O-])S(=O)(=O)c1ccccc1	3.4	-20.7	-5.1	-3.2	-15.8	/
SMILES	PGE2 EP2 inh	m-calpain inh	HMGR II inh	EP2 mod	Furin inh	EP2 confirm
C=CCc1cc(C=C2C(=O)N(C)C(=O)N(C)C2=O)cc(OCC)c1OCc1ccccc1	5.0	-3.6	-3.7	88.3*	-1.4	i
NC(=NCCC[C@H](N)C(=O)O)N[N+](=O)[O-]	12.2	/	/	85.6*!	/	i
Cc1cc[c]([Sb]2[O][C@H]([C@H](O)[C@H](O)C(=O)O)[C@@H](CO)[O]2)cc1	48.6*	/	/	18.6	/	/
C[C@H](N)[C@H](O)c1ccc(O)c(O)c1	8.3	/	/	74.4*	/	i
CS(=O)(=O)N1CCCC(C(=O)N2CCC3(CC2)OCCO3)C1 (stereo not drawn)	4.7	0.9	-1.1	29.4	-25.7	/
CC(C)c1nccn1Cc1ccc(Cl)cc1Cl	-1.7	/	/	106.0*	/	i
CC1CCN(CC(C)(C)CN2C3CCC2CC(O)(c2ccccc2F)C3)CC1 (stereo not drawn)	10.7	/	/	-17.4	/	/
CC1=CC(=O)c2c(O)cccc2C1=O	79.1*	/	/	-33.6	/	/
NCCc1ccc(O)cc1	11.5	-13.7	0.6	-8.5	-24.9	/
Cc1noc(C)c1CCN	11.6	/	/	-19.3	/	/
O=c1cccc2n1CC1CC2CN2CCCC[C@@H]12 (stereo partly drawn)	11.5	/	/	25.5	/	/
